# “And” between values parts separate entries of the source, which are not always exact repeats. Identical values can stand only once. The panel holds about 83,000 compounds, 20% with a hit somewhere; the sample as a whole holds those more often.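 Cells were grown in 96-well plates and exposed to the test compound at a single concentration for 48 hours; results are reported as percent growth, with values below 10 considered active.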 The source made the active and inactive calls.
# Legend:
# Experiment in all cases: NCI-60 one-dose screen, 48 h (100 = growth as untreated, 0 = no growth, -100 = all killed)
# [1] = system: SR leukemia; details: 10 µM unless noted
# [2] = system: RPMI-8226 leukemia; details: 10 µM
# [3] = system: OVCAR-8 ovarian; details: 10 µM
# [4] = system: OVCAR-4 ovarian; details: 10 µM
# [5] = system: SK-OV-3 ovarian; details: 10 µM
# [6] = system: IGROV1 ovarian; details: 10 µM
# [7] = system: OVCAR-3 ovarian; details: 10 µM
# [8] = system: HS 578T breast; details: 10 µM
# [9] = system: NCI/ADR-RES ovarian; details: 10 µM
# [10] = system: OVCAR-5 ovarian; details: 10 µM
Structure (SMILES),growth [1],growth [2],growth [3],growth [4],growth [5],growth [6],growth [7],growth [8],growth [9],growth [10]
CN1CCN(CCCN2c3ccccc3Sc3ccc(C(F)(F)F)cc32)CC1,14.2% (inactive),-7.1% (active),78.2% (inactive),71.2% (inactive),92.4% (inactive),40.7% (inactive),92% (inactive),60.4% (inactive),70.8% (inactive),
Nc1nc(=S)c2ncn(C3OC(CO)C(O)C3O)c2[nH]1 (stereo not drawn),119% (inactive),103% (inactive) and 0.898% (active),100% (inactive) and 13.1% (inactive),103% (inactive) and 29.3% (inactive),118% (inactive),108% (inactive),112% (inactive) and 8.33% (active),163% (inactive) and 50.6% (inactive),106% (inactive) and 29.9% (inactive),101% (inactive) and 45.2% (inactive)
CCN1/C(=C/C=C/C=C/c2sc3ccccc3[n+]2CC)Sc2ccccc21,,-21.4% (active),-65.6% (active),-42% (active),-73.1% (active),-62.9% (active),-64.1% (active),26.2% (inactive),55.9% (inactive),7.61% (active)
O=C1C=CC(=CC=C2C=CN(CCCCCCCCCCCO)C=C2)C=C1,,11.9% (inactive),22.7% (inactive),35.4% (inactive),45.4% (inactive),41.2% (inactive),30.2% (inactive),35.6% (inactive),104% (inactive),55.4% (inactive)
CO[C@H](C(=O)[C@@H](O)[C@@H](C)O)[C@@H]1Cc2cc3cc(OC4CC(OC5CC(O)C(O)C(C)O5)C(O)C(C)O4)c(C)c(O)c3c(O)c2C(=O)[C@H]1OC1CC(OC2CC(OC3CC(C)(O)C(O)C(C)O3)C(O)C(C)O2)C(O)C(C)O1 (stereo partly drawn),10.5% (inactive),-14.5% (active),,8.23% (active),35.3% (inactive),-21% (active),3.02% (active),,44.4% (inactive),-54.9% (active)
CC[N+](CC)=c1ccc2nc3c(cc(N)c4ccccc43)oc-2c1,-47.2% (active),10.2% (inactive),-28.4% (active),-42.6% (active),-72.7% (active),-42.2% (active),-56.8% (active),-26.2% (active),-62.2% (active),-81.7% (active)
O=C(O)COc1ccc(OCC(=O)O)cc1,10.3% (inactive),-15.6% (active),13% (inactive),21.4% (inactive),11.4% (inactive),27.4% (inactive),16.7% (inactive),20.9% (inactive),83.3% (inactive),11% (inactive)
O=C(/C=C/c1cccnc1)c1ccccc1,14.5% (inactive),54.1% (inactive),83.8% (inactive),91.7% (inactive),103% (inactive),96.5% (inactive),85.8% (inactive),,86% (inactive),91.3% (inactive)
COc1c(O)cc2oc3cc(O)c(CC=C(C)C)c(O)c3c(=O)c2c1CC=C(C)C,7.13% (active),49.9% (inactive),54.7% (inactive),82.2% (inactive),89% (inactive),75% (inactive),46.1% (inactive),73.3% (inactive),38.6% (inactive),
C[n+]1c2cc(N)ccc2cc2ccc(N)cc21,5.82% (active) and 0.679% (active) and -0.456% (active),,,,3.68% (active) [middle of 4 runs],16.7% (inactive) and 36.3% (inactive) and 12.2% (inactive),,,18.2% (inactive) [middle of 4 runs],-5.86% (active) and 16.3% (inactive) and -3.49% (active)
O=C(/C=C/c1ccccn1)c1ccccc1,-15.7% (active),25.4% (inactive),28.9% (inactive),47.2% (inactive),108% (inactive),46.1% (inactive),17.3% (inactive),,35% (inactive),81% (inactive)
Clc1ccc(/C=C/c2ccccn2)c(Cl)c1,80.8% (inactive),102% (inactive),101% (inactive),71.2% (inactive),103% (inactive),69.6% (inactive),90.4% (inactive),86.3% (inactive),109% (inactive),106% (inactive)
COC1OCC(O)C(O)C1O (stereo not drawn),,109% (inactive),104% (inactive),101% (inactive),111% (inactive),,106% (inactive),98.9% (inactive),110% (inactive),110% (inactive)
CC1=CC(C)=Nc2ccc(Cl)cc2N1,91.1% (inactive),102% (inactive),102% (inactive),110% (inactive),98.7% (inactive),103% (inactive),102% (inactive),104% (inactive),102% (inactive),112% (inactive)
N=S(c1ccccc1[N+](=O)[O-])c1ccccc1[N+](=O)[O-],,72.8% (inactive),96.8% (inactive),38.4% (inactive),87.2% (inactive),53.9% (inactive),-58.8% (active),96.7% (inactive),90.4% (inactive),69.6% (inactive)
COc1ccc(CC(=O)c2ccc(O)cc2O)cc1,,,92.8% (inactive),99.2% (inactive),163% (inactive),122% (inactive),130% (inactive),108% (inactive),105% (inactive),105% (inactive)
Clc1cc(Cl)c(Cl)nn1,72% (inactive),75.6% (inactive),94.1% (inactive),109% (inactive),95.2% (inactive),107% (inactive),114% (inactive),101% (inactive),107% (inactive),115% (inactive)
CCCCCCCCCCCCCCCCCCOCC(COP(=O)([O-])OCC[N+](C)(C)C)OC (stereo not drawn),48.1% (inactive),33.1% (inactive),,109% (inactive),81.8% (inactive),11.8% (inactive),95.9% (inactive),,107% (inactive),-61.3% (active)
CCCCCC(C)c1ccc(O)c(C)c1 (stereo not drawn),94.3% (inactive),,102% (inactive),95.5% (inactive),106% (inactive),117% (inactive),105% (inactive),105% (inactive),102% (inactive),102% (inactive)
COC(=O)C1C(O)C(C)C(O)C(C)C=C(C)C2=C3C(=C(C)C(=O)c4c(O)c(c(C)c(OC(C)=O)c43)NC(=O)C(C)=C/C=C\C(C)C(O)C(C)C1O)OCO2 (stereo not drawn),138% (inactive),118% (inactive),114% (inactive),108% (inactive),116% (inactive),163% (inactive),113% (inactive),116% (inactive),121% (inactive),104% (inactive)
Cc1nc(N=C(N)N)nc2ccc3ccccc3c12,,34.9% (inactive),-6.19% (active),-3.65% (active),-5.35% (active),7.89% (active),-32.7% (active),3.6% (active),67.6% (inactive),26.8% (inactive)

# From PubChem BioAssay (NCI)
